This is a sample that favours compounds with a hit; in the whole collection about 11% have one here.
Luciferase inh – inhibitors of firefly (Photinus pyralis) luciferase; 76,000 tested, 2.5% active; P08659; Potency, µM (titrated, usually from 115 µM), most hits filed as inhibitors; purified P. pyralis luciferase, luminescence, biochemical; further: nearly all actives have a fitted effect of over 65% in size
Target sequence (P08659 whole entry, looked up): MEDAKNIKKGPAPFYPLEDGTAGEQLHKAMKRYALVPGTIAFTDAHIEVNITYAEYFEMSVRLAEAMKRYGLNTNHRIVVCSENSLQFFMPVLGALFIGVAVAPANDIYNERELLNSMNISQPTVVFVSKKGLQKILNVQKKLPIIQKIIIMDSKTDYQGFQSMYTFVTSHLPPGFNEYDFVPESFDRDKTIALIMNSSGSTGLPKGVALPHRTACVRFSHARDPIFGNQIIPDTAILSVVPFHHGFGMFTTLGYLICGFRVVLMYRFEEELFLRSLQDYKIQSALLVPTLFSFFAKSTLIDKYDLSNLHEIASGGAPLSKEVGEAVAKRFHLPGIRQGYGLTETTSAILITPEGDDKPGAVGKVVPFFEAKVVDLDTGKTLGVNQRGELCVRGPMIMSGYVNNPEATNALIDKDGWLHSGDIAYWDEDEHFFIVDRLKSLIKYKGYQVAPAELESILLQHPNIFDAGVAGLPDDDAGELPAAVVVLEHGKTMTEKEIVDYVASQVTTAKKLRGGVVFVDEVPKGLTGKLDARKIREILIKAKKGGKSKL
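Inhibitors were tested against purified firefly luciferase in a biochemical, low-substrate format (both substrates at 10uM) and luminescence measured with a CCD imager.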
3T3 cytotox – cytotoxic compounds in NIH 3T3 cells | NIH 3T3 viability, CellTiter-Glo ATP luminescence, 48-72 h | 94,000 tested, 4.3% active | AID 1345082 | Potency, µM (titrated, usually from 96.7 µM), for the others: top-dose activity change, negative = cytotoxicity, hits mostly inhibitors; further: nearly all actives have a fitted effect of over 55% in size
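NIH 3T3 cells at 400 cells/well received 23 nL of compound by pintool and were incubated 48 or 72 h at 37 °C. Viability was read as ATP-coupled CellTiter-Glo luminescence.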
HEK cytotox – kills HEK 293 cells | HEK 293 viability, ATP luminescence (CellTiter-Glo), 48-72 h | Potency, µM (doses to about 115 µM), for inactives: at the highest dose activity change, negative = cytotoxicity, usual class: inhibitors | 94,000 tested, 6.6% active | AID 1345083; further: nearly all actives have a fitted effect of over 60% in size
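Read-out: CellTiter-Glo ATP luminescence. Cells: HEK 293, 250 cells/well. Exposure: 48 or 72 hr, 37 degree Celsius.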
NPR1 antag – blocks ANP-stimulated signaling of human Npr1 receptor | P16066 | HEK293 hNpr1 GloSensor cGMP, ANP-stimulated luminescence | Potency, µM (top dose mostly 46.3 µM), for inactives: at the top dose activity change, negative = inhibition, actives largely listed as inhibitors | 76,000 tested, 1.6% active; calls by dose curve; further: nearly all actives have a fitted effect of over 60% in size
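Compound pre-incubated 30 min at room temperature on GloSensor-loaded HEK293 cells stably carrying hNpr1 and the pGS-40F cGMP biosensor. Stimulation uses hNppA at 0.1 nM final; luminescence is taken at baseline and 20 min post-agonist.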
Active calls of the source: *; i = inactive; u = inconclusive; x = no result given; [ ] = another dose, or the depositor's remark. Unless noted, the call rests on the fitted dose curve; in most records, active means well fitted curve in the direction sought with a large enough effect; inconclusive means small, poorly fitted or top-dose-only effect, or another doubt; inactive means no such curve, though single readings can be large; an effect the other way counts as inactive or inconclusive. On the % scale 0 is the no-effect control and ±100 the full control effect; potency means the concentration at half of the fitted maximal effect.

SMILES	Luciferase inh	3T3 cytotox	HEK cytotox	NPR1 antag
Cc1nn(-c2ccccc2)c2c1C(C)N(CC1CN([S+](C)(=O)[O-])C1)C2=O (stereo not drawn)	x	-19.0%	-19.0%	x
Cc1nc(N2CCN(C(=O)c3c(F)cccc3Cl)CC2)cc(C(F)(F)F)n1	i	-23.3%	-20.8%	-1.9%
Fc1ccc(-c2ccc3ncc(Nc4ccnc(N5CCOCC5)c4)n3n2)cc1	i	8.91µM*	31.6µM*	u
COc1ccc(CN2CCOc3ccc(C(=O)NCc4ccccc4F)cc3C2)c(OC)c1	i	u	u	-6.0%
O=C(O)c1cccc(-c2cnc3ccccc3c2)c1	x	-14.2%[138 µM]	-12.1%[172 µM]	x
Cc1nn(-c2ccccc2)c2c1C(C1CC1)N(CC1CN(C(=O)c3ccc(F)cc3)C1)C2=O (stereo not drawn)	x	u	35.5µM*	x
Cc1noc(C)c1-c1cc(-c2cccc3cc[nH]c23)cn2cncc12	i	28.2µM*	u	u
COc1ccc(OC)c(-c2noc(Nc3cccc(F)c3)n2)c1	i	-12.0%	u	-4.9%
COc1ccccc1OCc1cc(C(=O)N(C)CC2Cc3ccccc3O2)n[nH]1 (stereo not drawn)	i	u	u	-8.2%
Cn1cc(-c2cccc(CO)c2)c2nc(COc3ccc(Cl)cc3)cn2c1=O	u	u	63.1µM*	-22.2%[70.6 µM]
COc1ccc(-c2cc(C(=O)Nc3cccc(C(F)(F)F)c3)c3cnn(C)c3n2)cc1	x	u	35.5µM*	x
CC(C)CN1CCN(c2cc(Cl)ncn2)C(=O)C1	i	-32.9%[138 µM]	u	18.0%[70.6 µM]
O=C(COc1ccc(-c2nnc3n2CCCC3)cc1)Nc1cccc(Br)c1	i	u	u	3.3%
Cc1noc([C@@H]2CN(C(=O)c3ccsc3)C[C@H]2C(N)=O)n1	i	-13.4%	-14.9%	4.6%
CC(C)(C)NC(=O)C[C@@H]1CCNC[C@@H]1Cc1cc(CC2CCCCC2)on1	i	35.5µM*	44.7µM*	6.6%[70.6 µM]
CCN1c2cc(C(=O)NCc3cc(F)ccc3F)ccc2C(=O)N2CCCCCC21 (stereo not drawn)	i	u	u	-12.7%
Cn1ccc(CN2CCC3(C2)NC(=O)c2ccccc2CO3)c1 (stereo not drawn)	i	-19.1%[138 µM]	u	0.0%[70.6 µM]
COc1ccc(CCC(=O)Nc2cccc(-c3nnc4n3CCCC4)c2)cc1	i	-7.3%	-10.9%	6.1%
CCc1ccc(CNC(=O)C2CCN(c3cc(C(F)(F)F)nc(C)n3)CC2)cc1	i	u	u	-9.5%
O=C(C1CCCN1C(=O)c1ccc(Cl)nc1)N1CCC(c2ccccc2)CC1 (stereo not drawn)	x	-24.5%	-5.2%	x
COc1ccc(Cn2ccn3nc4c(c3c2=O)CCCC4)cc1F	i	u	39.8µM*	2.0%
Fc1ccccc1-c1noc(NCc2ccccc2)n1	28.2µM*	u	u	-7.9%
Cc1cc(Cn2cc3c4c(cccc42)[C@H](CC(C)C)N[C@H](C(=O)NC(C)C)C3)no1	i	50.1µM*	44.7µM*	-5.3%[70.6 µM]
CC1Oc2ccc(NS(=O)(=O)c3cccc(Cl)c3)cc2CN(Cc2ccccc2Cl)C1=O (stereo not drawn)	i	22.4µM*	u	-24.3%
CCOc1ccccc1NC(=O)CC1CCCN(c2cnn(CC3CC3)c(=O)c2)C1 (stereo not drawn)	i	35.5µM*	u	0.0%
SMILES	Luciferase inh	3T3 cytotox	HEK cytotox	NPR1 antag
Cc1ccc(-c2nnc3ccc(NC4CCCCC4)nn23)nc1	i	u	70.8µM*	-17.1%[70.6 µM]
CC(C)C(O)C1CCN(c2nccc(-c3cc(C(=O)O)ccn3)n2)CC1 (stereo not drawn)	50.1µM*	-11.4%	-18.1%	0.2%
Cc1ccc(CC(=O)N2CCCN(c3cc(-c4ccccc4)[nH]n3)CC2)cc1	i	u	50.1µM*	-18.2%
CC1=C[C@@H](CNC(=O)c2ccncc2)[C@H](C(C)C)C[C@H]1CC(=O)N1CCN(C)CC1	20µM*	-17.9%[174 µM]	-16.2%[172 µM]	-2.8%[70.6 µM]
c1ccc(-c2cc3c(cn2)NCCN(Cc2ccsc2)C3)cc1	u	u	u	0.0%[70.6 µM]
O=[S+]1([O-])NC2(CCN(Cc3ccc(C(F)(F)F)cc3)C2)CNc2ccccc21 (stereo not drawn)	i	u	44.7µM*	u

Bioassay records (PubChem)
